FBA Mtb inh: inhibits M. tuberculosis FBA enzyme; actives 2.3% (n = 360,000); purified M. tuberculosis FBA, fluorescence read-out; P9WQA3; inhibition, % at 1 µM; in the data active means inhibition above about 27%;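 further: 0% = vehicle and 100% = reference inhibitor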
Mtb bLac sens: beta-lactam sensitization of Mtb H37Rv | M. tuberculosis H37Rv growth with meropenem, percent inhibition | inhibition, % at 25 µM | actives 0.27% (n = 330,000) | AID 434955; call rule not given here;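 further: growth measured after seven days incubation then overnight dye step; 0% = bacteria only wells and 100% = bacteria with antibiotic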
RecA splice inh: Mtb RecA intein splicing inhibition; P9WHJ3; inhibition, % (no concentration beside the values); cell-free RecA intein splicing, fluorescence; actives 0.75% (n = 290,000); in the data active means inhibition above about 30%; inconclusive means no clear call, values can overlap the other calls;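 further: 0% = vehicle wells and 100% = reference inhibitor control wells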
Mtb UGM inh: blocks M. tuberculosis UGM enzyme; P9WIQ1; purified UGM, fluorescence polarization probe displacement; inhibition, % at 10 µM; actives 0.06% (n = 320,000); in the data active means inhibition above about 10%, passing the limit was not always enough; inconclusive means no clear call, values can overlap the other calls
Rv3671c inh: Rv3671c (M. tuberculosis) protease inhibition; inhibition, % at 5.96 µM; actives 0.048% (n = 320,000); AID 2606; in the data active means inhibition above about 38%;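 further: extracellular domain of Rv3671c used as enzyme; 0% = enzyme with DMSO and 100% = no enzyme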
Target sequence (P9WHR9 whole entry, looked up, the tested form may be a part): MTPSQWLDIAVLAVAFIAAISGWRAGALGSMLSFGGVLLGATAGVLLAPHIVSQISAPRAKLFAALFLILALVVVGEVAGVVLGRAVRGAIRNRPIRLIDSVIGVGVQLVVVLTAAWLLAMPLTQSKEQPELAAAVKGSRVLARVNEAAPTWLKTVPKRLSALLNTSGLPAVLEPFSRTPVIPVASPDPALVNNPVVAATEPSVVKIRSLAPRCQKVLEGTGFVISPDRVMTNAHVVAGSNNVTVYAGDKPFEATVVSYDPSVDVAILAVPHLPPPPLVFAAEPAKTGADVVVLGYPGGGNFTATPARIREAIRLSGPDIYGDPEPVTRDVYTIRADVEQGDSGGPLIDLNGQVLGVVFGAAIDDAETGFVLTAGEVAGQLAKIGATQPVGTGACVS
GDH-TPI counter: counter-screen for M. tuberculosis FBA inhibitors: GDH-TPI coupled enzymes; GDH-TPI coupled enzyme counterscreen, NADH absorbance; inhibition, % at 4.8 µM; actives 1.2% (n = 360,000); AID 588335; in the data active means inhibition above about 30%;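 further: 0% = DMSO wells and 100% = wells lacking the enzyme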
Starred values were filed as active, the others as inactive; ? = inconclusive; · = no result given; + = active, no number. In the library only some 4% were active in any assay of this set; here they are far more common.

SMILES | FBA Mtb inh | Mtb bLac sens | RecA splice inh | Mtb UGM inh | Rv3671c inh | GDH-TPI counter
c1ccc2c(c1)cc1ccc3cccc4ccc2c1c34 | 33.9* | · | · | · | · | 8.8
COc1ccc(NC(=O)C/C(C)=N/NC(=O)COc2ccc(OC)cc2)cc1 | 1.0 | 58.9 | 0.2 | -0.8 | 10.2 | -0.7
COc1ccc2cc3cc(C(=O)N4CCCCC4C)oc3nc2c1 (stereo not given) | 40.4* | 3.3 | 5.4 | 0.6 | -0.3 | 49.0*
CN1/C(=C\C=Nc2cc(S(=O)(=O)N3CCOCC3)ccc2N2CCOCC2)C(C)(C)c2ccccc21 | -6.5 | -1.9 | 2.0 | 0.8 | -0.8 | 40.9*
NC(=O)c1ccc2nc(-c3ccccc3)c(-c3ccccc3)nc2c1 | 14.6 | 5.4 | -2.5 | 0.7 | -10.6 | 23.0
COC(CN(C(=O)CCl)C(C(=O)NC1CCCC(C)C1C)c1ccc(C)cc1)OC (stereo not given) | 1.4 | -9.9 | 44.9* | -0.2 | -8.4 | +
Cc1ccc2c(c1)-n1c(nc3ccccc3c1=O)C(Cc1ccccc1)NC2=O (stereo not given) | · | 0.7 | · | -1.8 | 2.5 | ·
Cc1cccc(C(=O)OC2CCOC2=O)c1C (stereo not given) | 2.6 | 1.4 | 0.3 | -0.5 | 2.2 | 1.5
O=C(N/N=C/c1c(O)n(C2CCCCC2)c(=S)[nH]c1=O)c1ccccc1 | 2.6 | 19.4 | 14.7 | -4.0 | 2.2 | 14.0
CC1(C)CC(=O)C(C=Nc2ccccc2)=C(O)C1 | -1.4 | 10.9 | 1.7 | -1.3 | 7.9 | 27.1
COc1ccc(CNC(=S)Nc2ccccc2)cc1 | 1.9 | -1.5 | 0.2 | -1.6 | -8.8 | 0.5
COc1ccccc1NC(=O)COC(=O)C1=NN(c2ccccc2)C(=O)CC1 | 0.8 | -5.3 | · | 2.1 | -2.9 | 9.4
OC1CCN(c2cc(-c3ccccc3)nc3cc(-c4ccc(F)cc4)nn23)CC1 | 22.2 | 7.4 | -16.3 | -1.5 | -28.2 | 1.6
O=C(N/N=C/c1c(O)n(C2CCCCC2)c(=S)[nH]c1=O)c1ccccc1O | 7.0 | 2.0 | 36.9* | 2.8 | 9.9 | 14.7
CN1CCSc2ccc(C(=O)NCc3cccc(F)c3)cc21 | 113.0* | -9.6 | -13.1 | -0.9 | 5.8 | 0.5
O=C(c1c[nH]c2ccc(S(=O)(=O)N3CCC4(CC3)OCCO4)cc2c1=O)N1CCOCC1 | 23.5 | · | -1.1 | · | · | 5.1
Cc1ccccc1S(=O)(=O)/N=C(/Nc1nc2ccccc2s1)c1ccccc1 | 3.2 | -7.9 | · | 4.8 | 2.6 | 43.7*
COC(=O)c1c(-c2ccc(S(C)(=O)=O)cc2)sc2cc(OC)ccc12 | 189.9* | 2.8 | · | -2.1 | -6.3 | 12.9
Cc1ccc(-c2nc3c(c(=O)c4ccccc4n3C)c(=O)n2Cc2ccco2)cc1 | 3.4 | 99.6 | 7.2 | -3.0 | -2.4 | 32.4*
COCCNC(=O)C1(C)CCN(C(=O)Cc2ccc(OC)c(OC)c2)C1 (stereo not given) | 4.6 | · | · | · | · | 1.3
CCOC(=O)c1sc(NC(=O)c2c(CC)noc2C)nc1C | -2.0 | -2.5 | · | -1.1 | 2.0 | 13.7
CN(C)c1ccc(C=c2c3ccccc3n3c2c2c([n+]3C)CCCC2)cc1 | -15.7 | · | · | · | · | 12.4
O=C(O)c1cc(-c2cccnc2)nc2ccccc12 | 3.5 | 0.1 | 1.2 | -0.6 | 0.4 | -2.9
O=C(Nc1ccccc1F)C(=Cc1sc(N2CCOCC2)nc1-c1ccccc1)C(=O)Nc1ccccc1F | -2.3 | -4.4 | -87.4 | 11.6* | -1.0 | 11.7
CN1c2ccccc2C(O)=C(C(=S)Nc2ccccc2)S1(=O)=O | -5.1 | ? | -2.2 | -1.6 | -13.4 | 31.5*
SMILES | FBA Mtb inh | Mtb bLac sens | RecA splice inh | Mtb UGM inh | Rv3671c inh | GDH-TPI counter
CN(C)Cc1c(O)ccc2c3c(c(=O)oc12)CCCCC3 | + | -11.2 | -219.4 | 0.2 | 3.7 | 24.5
Cc1ccc(C)c(C(=O)COC(=O)c2cccc(N3C(=O)c4c(C)nc5ccccc5c4C3=O)c2)c1 | 0.5 | -6.4 | 1.4 | 4.2 | 0.0 | 9.6
COc1ccc(/C=C/C(=O)Nc2ccccc2C(F)(F)F)cc1OC | 10.0 | -5.1 | -0.4 | 1.0 | -3.6 | 31.4*
COc1ccc2cc(C=O)n(C)c2c1 | 1.7 | -6.1 | · | 0.1 | -5.8 | 44.5*
Cc1ccc(C)c(NC(=O)CN(C)C(=O)C2COc3ccccc3O2)c1 (stereo not given) | 2.0 | -9.2 | · | -2.3 | -11.0 | 6.3
Nc1nc(SCc2ccccc2)cc(SCc2ccccc2)n1 | 1.8 | · | · | · | · | 14.1
O=C(CSc1nnc(C2CC2)n1C1CC1)N1CCN(c2ccc(O)cc2)CC1 | 1.9 | · | · | · | · | 0.9
CCOC(=O)Nc1cc(OC)cc2ccc(C)nc12 | 0.3 | · | · | · | · | 10.6
CN1CCN(C(=O)c2ccccc2NC(=O)c2ccccc2)CC1 | -0.7 | -3.8 | -2.0 | -2.7 | · | 4.5
O=Cc1cccc(Oc2ncccn2)c1 | -2.6 | 6.2 | -3.2 | 0.0 | -5.3 | -1.2
CCN(CC)CCN(Cc1cc2cc3c(cc2[nH]c1=O)OCCO3)C(=S)NCCCN(C)C | 12.0 | -1.9 | -2.5 | 1.5 | -7.3 | 2.2
O=C1c2ccccc2NC(c2ccccc2O)N1O (stereo not given) | 2.8 | 12.2 | -31.0 | -0.2 | -3.7 | -11.8
CN(C)c1cc(NC(=O)CN2CCCC2)c2ccccc2n1 | 16.6 | -2.8 | · | -0.6 | -2.4 | 3.8
COc1cc([C@H]2Oc3cc([C@H]4Oc5cc(O)cc(O)c5C(=O)[C@@H]4O)ccc3O[C@@H]2CO)ccc1O | 5.3 | -1.9 | -3.0 | 0.1 | -3.0 | 33.7*
COc1ccc(N/N=C(/C#N)S(=O)(=O)c2nsc(C)c2C#N)cc1 | -3.0 | 1.2 | -0.9 | -0.8 | 1.5 | 37.9*
Cc1cc(C)nc(Nc2ccc(N3CCOCC3)cc2)n1 | 5.2 | 2.8 | -6.0 | -0.4 | 6.8 | 6.7
Cc1cccn2c(=O)c3cc(C(=O)NCc4ccco4)c(=N)n(CCOCCO)c3nc12 | + | 3.7 | -202.3 | -1.8 | 10.9 | 16.4
CC(C)c1cccc(-c2csc(C(C)(O)c3cccc(F)c3)n2)c1 (stereo not given) | 4.0 | · | · | · | · | 12.5
C#CCSc1nnc(-c2sc(-c3ccccc3)nc2C)n1C | 35.6* | 76.6 | -2.0 | -0.3 | -4.3 | 7.0
Cn1c(C(=O)NN)cc2cc(Oc3ccccc3)ccc21 | 4.8 | 0.1 | 19.2 | 0.0 | 3.8 | 18.2
CC(N=Cc1c(O)n(C2CC2)c(=S)[nH]c1=O)c1ccccc1 (stereo not given) | -2.8 | 4.0 | 0.7 | 0.5 | -5.7 | 34.5*
CCOC(=O)/C(=N\Nc1ccccc1)S(=O)(=O)c1ccccc1 | -2.3 | -9.7 | 2.0 | -1.7 | 2.3 | 31.0*
Cc1nc2c(OCc3ccc(C#N)cc3)cccn2c1N(C)Cc1cccs1 | -1.9 | · | · | · | · | -6.2
Cc1c(N=Nc2c(O)n(Cc3ccccc3)c(=O)[nH]c2=O)c(=O)n(-c2ccccc2)n1C | -5.0 | -3.2 | 1.7 | -1.3 | -35.5 | 35.8*
c1ccc(CN2c3ccccc3-c3nc4ccccc4n3C2c2ccccn2)cc1 (stereo not given) | 121.0* | 1.8 | 8.9 | 2.4 | -8.5 | 5.2
O=S(=O)(c1cccc(-c2cn3cccnc3n2)c1)N1CCOCC1 | + | -0.8 | · | -1.4 | -3.6 | 27.4
CCCC1Cc2[nH]c(=O)c(C#N)cc2CO1 (stereo not given) | 125.7* | -3.0 | -3.4 | 0.4 | 1.0 | 29.9
